These results are taken from PubChem BioAssay (Tox21).

Experiment [1] can be described thus: Caspase-3/7 induction in HepG2 cells by small molecules, qHTS assay (AID 1346978). Further: nearly all actives have a fitted effect of over 15% in size. Further: potency means the concentration at half of the fitted maximal effect. In outline: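 Wild-type HepG2 cells, 2,000/well, settled 5 hr at 37 C and 5% CO2, then compound-treated for 17 hr; caspase-3/7 activity read by luminescent Caspase-Glo 3/7 after 30 min at room temperature.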
A short description of experiment [2]: Caspase-3/7 induction in CHO-K1 cells by small molecules, qHTS assay (AID 1346980). Further: nearly all actives have a fitted effect of over 15% in size. A digest of the protocol:
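Wild-type CHO-K1 cells exposed to compounds for 17hr at 37 C, 5% CO2. Caspase-3/7 activity then measured by Caspase-Glo 3/7 luminescence after 30min at room temperature.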
(Quantitative high-throughput screening tests each substance at several concentrations.)

Experiment [3] concerns the target Nuclear receptor subfamily 1 group I member 2 (Homo sapiens) (UniProt O75469). The experiment is described as follows: Human pregnane X receptor (PXR) small molecule agonists, qHTS assay (AID 1346982). Further: nearly all actives have a fitted effect of over 35% in size. Further: potency means the concentration at half of the fitted maximal effect. A digest of the protocol: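 Compound-induced hPXR transactivation of a CYP3A4 luciferase reporter was scored in HepG2 PXR-Luc cells over 24 hr at 37 C, 5% CO2, by luminescence.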

The target in experiment [4] is Nuclear receptor subfamily 1 group I member 2 (Rattus norvegicus) (UniProt Q9R1A7). As to the kind of experiment: Rat pregnane X receptor (rPXR) activation by small molecules, qHTS assay (AID 1346983). Further: nearly all actives have a fitted effect of over 20% in size. Further: potency means the concentration at half of the fitted maximal effect. The conditions noted are these: rPXR luciferase reporter cells, One-Glo luminescence, 24 h; max activation: hits give high values. A digest of the protocol:
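Cell-based rPXR activation assay: rPXR cells, 2,000 per well, rested 5hr at 37 C, then exposed to compounds in DMSO for 24 hr at 37 C. Luciferase activity read by One-Glo luminescence after 30 min at room temperature.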

The target in experiment [5] is Nuclear receptor subfamily 1 group I member 2 (Homo sapiens) (UniProt O75469). The experiment is described as follows: CYP3A4 induction through human pregnane X receptor (PXR) by small molecules, qHTS assay (AID 1346984). Further: nearly all actives have a fitted effect of over 40% in size. Further: potency means the concentration at half of the fitted maximal effect. A digest of the protocol: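 Readings come from a luciferase reporter: DPX-2 cells, which are HepG2 cotransfected with PXR and a CYP3A4-promoter construct, were exposed to test compounds for 24 h at 37C before One-Glo detection.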

Experiment [6] concerns the target Cytochrome P450 2D6 (Homo sapiens) (UniProt P10635). As to the kind of experiment: Cytochrome P450 Family 2 Subfamily D Member 6 (CYP2D6) small molecule antagonists: luciferase reporter qHTS assay (AID 1671196). Further: nearly all actives have a fitted effect of over 50% in size. Further: potency means the concentration at half of the fitted maximal effect. In outline:
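Each well received CYP2D6 with its proluciferin substrate and chemical, sat 10 min, then got NADPH regeneration solution for 1 h at room temperature. Luminescence in RLU served as the activity measure.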

Experiment [7] concerns the target Cytochrome P450 2C9 (Homo sapiens) (UniProt P11712). As to the kind of experiment: Cytochrome P450 Family 2 Subfamily C Member 9 (CYP2C9) small molecule antagonists: luciferase reporter qHTS assay (AID 1671198). Further: nearly all actives have a fitted effect of over 50% in size. Further: potency means the concentration at half of the fitted maximal effect. A digest of the protocol:
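P450-Glo proluciferin substrate with CYP2C9 enzyme; 10 min RT preincubation, then NADPH regeneration 1 h at 37C; luciferin detection reagent 20 min RT, luminescence in relative luminescence units.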
In general terms: A reporter such as luciferase makes a cellular process visible.

Experiment [8] addresses Cytochrome P450 1A2 (Homo sapiens) (UniProt P05177). The experiment is described as follows: Cytochrome P450 Family 1 Subfamily A Member 2 (CYP1A2) small molecule antagonists: luciferase reporter qHTS assay (AID 1671199). Further: nearly all actives have a fitted effect of over 50% in size. Further: potency means the concentration at half of the fitted maximal effect. In outline: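 Enzymatic CYP1A2 assay, human, luminescent: 10 min compound–enzyme–substrate preincubation, 1 h NADPH-dependent turnover, 20 min detection step, room temperature throughout. Reduced light indicates lower CYP1A2 activity.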

In experiment [9] the target is Voltage-gated inwardly rectifying potassium channel KCNH2 (Homo sapiens) (UniProt Q12809). As to the kind of experiment: Human Ether-a-go-go-Related Gene (hERG) channel small molecule antagonists: fluorescence cell-based qHTS assay (AID 1671200). Further: nearly all actives have a fitted effect of over 50% in size. Further: potency means the concentration at half of the fitted maximal effect. In outline: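 hERG-U2OS cells plated overnight at 37 C, loaded with FluxOR II dye 1 h at RT in dark; after 10 min, thallium stimulus added. Fluorescence (480/540 nm) read kinetically for 2 min at 1 s intervals.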
(Block of hERG is tested as a sign of cardiac risk.)

Experiment [10] deals with Cytochrome P450 2C19 (Homo sapiens) (UniProt P33261). The experiment is described as follows: Cytochrome P450 Family 2 Subfamily C Member 19 (CYP2C19) small molecule antagonists: luciferase reporter qHTS assay (AID 1671197). Further: nearly all actives have a fitted effect of over 65% in size. Further: potency means the concentration at half of the fitted maximal effect. In outline: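 Light output is proportional to CYP2C19 activity: proluciferin substrate is converted to luciferin, then detected by a luciferin detection reagent that also stops the 1 h, 37C NADPH-driven reaction. Ketoconazole serves as positive control.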

Experiment [11] deals with Cytochrome P450 3A4 (Homo sapiens) (UniProt P08684). As to the kind of experiment: Cytochrome P450 Family 3 Subfamily A Member 4 (CYP3A4) small molecule antagonists: luciferase reporter qHTS assay (AID 1671201). In outline:
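P450-Glo CYP3A4 luminescent assay: compounds preincubated 10 min at room temperature with enzyme and proluciferin substrate, NADPH regeneration added, 1 h room-temperature reaction, stopped with luciferin detection reagent; luminescence read after 20 min. Ketoconazole positive control.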

The nature of experiment [12]: Caspase-3/7 induction in HepG2 cells by small molecules, qHTS cell viability counter screen (AID 1346981). Further: nearly all actives have a fitted effect of over 30% in size. Further: potency means the concentration at half of the fitted maximal effect. A digest of the protocol: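 Viability determined by CellTiter-Fluor fluorescence in HepG2 wells also used for the luminescent Caspase-Glo 3/7 read. Compounds were present for 16 hr at 37 C, 5% CO2 before reagent addition.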
Experiment [13] deals with Nuclear receptor subfamily 1 group I member 2 (Homo sapiens) (UniProt O75469). The experiment is described as follows: Human pregnane X receptor (PXR) activation by small molecules, qHTS assay (AID 1346985). Further: nearly all actives have a fitted effect of over 40% in size. A digest of the protocol:
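DPX-2 cells (HepG2 co-transfected with a PXR response element and a CYP3A4-promoter luciferase construct) were seeded at 2,000 per well, rested 5 hr at 37C, then exposed to DMSO-dissolved compounds for 24 hr. Activation was read as luciferase luminescence.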

A short description of experiment [14]: Caspase-3/7 induction in CHO-K1 cells by small molecules, qHTS cell viability counter screen (AID 1346979). Further: nearly all actives have a fitted effect of over 35% in size. Further: potency means the concentration at half of the fitted maximal effect. A digest of the protocol: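 Wild-type CHO-K1 cells (1,500/well) treated with compound after 5 h plating; after 16 h at 37C, viability read as CellTiter-Fluor fluorescence following 1 h reagent incubation, in the same wells as the caspase read.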

Values without a mark were called inactive. Inconclusive results are not listed. Active and inactive are the calls of the source. The call rests on the fitted dose curve; in most records, active means well fitted curve in the direction sought with a large enough effect in the repeat runs; inconclusive means weak or mixed curves; inactive means no such curve, though single readings can be large; an effect the other way counts as inactive or inconclusive.
On the % scale 0 is the no-effect control and ±100 the full control effect.

Chain of Nuclear receptor subfamily 1 group I member 2 (Rattus norvegicus) (Q9R1A7 whole entry, looked up): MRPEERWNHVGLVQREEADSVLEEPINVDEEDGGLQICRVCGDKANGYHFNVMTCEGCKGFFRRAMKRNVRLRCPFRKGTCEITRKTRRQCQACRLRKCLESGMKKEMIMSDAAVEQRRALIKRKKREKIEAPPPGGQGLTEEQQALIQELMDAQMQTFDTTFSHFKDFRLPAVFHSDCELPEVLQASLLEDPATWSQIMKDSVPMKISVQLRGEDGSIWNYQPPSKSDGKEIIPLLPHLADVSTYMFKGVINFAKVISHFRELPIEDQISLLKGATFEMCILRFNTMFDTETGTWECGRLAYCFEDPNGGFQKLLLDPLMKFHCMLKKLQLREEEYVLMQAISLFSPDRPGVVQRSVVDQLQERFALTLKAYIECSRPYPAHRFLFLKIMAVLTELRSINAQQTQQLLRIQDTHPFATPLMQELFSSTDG
Chain of Cytochrome P450 2C9 (Homo sapiens) (P11712 whole entry, looked up): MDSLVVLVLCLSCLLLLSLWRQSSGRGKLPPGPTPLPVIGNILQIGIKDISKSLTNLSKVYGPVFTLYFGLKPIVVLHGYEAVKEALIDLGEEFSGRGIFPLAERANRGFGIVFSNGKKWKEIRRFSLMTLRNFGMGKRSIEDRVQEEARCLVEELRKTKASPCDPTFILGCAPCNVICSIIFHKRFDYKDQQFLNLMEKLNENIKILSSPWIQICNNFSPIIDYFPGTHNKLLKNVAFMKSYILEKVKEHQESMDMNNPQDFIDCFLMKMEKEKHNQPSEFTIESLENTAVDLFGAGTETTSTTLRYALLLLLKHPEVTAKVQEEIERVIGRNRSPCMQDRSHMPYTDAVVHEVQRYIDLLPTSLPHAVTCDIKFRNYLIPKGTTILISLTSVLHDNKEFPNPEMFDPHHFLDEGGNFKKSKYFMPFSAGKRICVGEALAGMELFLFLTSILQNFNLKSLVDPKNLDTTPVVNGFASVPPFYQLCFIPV
Chain of Cytochrome P450 2C19 (Homo sapiens) (P33261 whole entry, looked up): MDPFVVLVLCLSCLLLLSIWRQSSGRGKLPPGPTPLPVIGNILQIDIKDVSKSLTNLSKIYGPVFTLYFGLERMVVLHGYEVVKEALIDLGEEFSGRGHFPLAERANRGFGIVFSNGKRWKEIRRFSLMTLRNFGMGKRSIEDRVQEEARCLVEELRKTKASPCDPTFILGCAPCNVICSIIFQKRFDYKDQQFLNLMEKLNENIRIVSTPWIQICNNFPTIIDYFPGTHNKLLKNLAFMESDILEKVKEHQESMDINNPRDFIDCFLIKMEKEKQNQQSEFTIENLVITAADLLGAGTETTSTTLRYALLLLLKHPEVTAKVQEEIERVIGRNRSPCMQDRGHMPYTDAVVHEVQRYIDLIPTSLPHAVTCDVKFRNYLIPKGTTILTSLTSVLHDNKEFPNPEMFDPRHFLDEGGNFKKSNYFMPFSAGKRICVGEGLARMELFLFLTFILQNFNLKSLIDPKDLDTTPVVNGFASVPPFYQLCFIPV
Chain of Voltage-gated inwardly rectifying potassium channel KCNH2 (Homo sapiens) (Q12809 whole entry, looked up): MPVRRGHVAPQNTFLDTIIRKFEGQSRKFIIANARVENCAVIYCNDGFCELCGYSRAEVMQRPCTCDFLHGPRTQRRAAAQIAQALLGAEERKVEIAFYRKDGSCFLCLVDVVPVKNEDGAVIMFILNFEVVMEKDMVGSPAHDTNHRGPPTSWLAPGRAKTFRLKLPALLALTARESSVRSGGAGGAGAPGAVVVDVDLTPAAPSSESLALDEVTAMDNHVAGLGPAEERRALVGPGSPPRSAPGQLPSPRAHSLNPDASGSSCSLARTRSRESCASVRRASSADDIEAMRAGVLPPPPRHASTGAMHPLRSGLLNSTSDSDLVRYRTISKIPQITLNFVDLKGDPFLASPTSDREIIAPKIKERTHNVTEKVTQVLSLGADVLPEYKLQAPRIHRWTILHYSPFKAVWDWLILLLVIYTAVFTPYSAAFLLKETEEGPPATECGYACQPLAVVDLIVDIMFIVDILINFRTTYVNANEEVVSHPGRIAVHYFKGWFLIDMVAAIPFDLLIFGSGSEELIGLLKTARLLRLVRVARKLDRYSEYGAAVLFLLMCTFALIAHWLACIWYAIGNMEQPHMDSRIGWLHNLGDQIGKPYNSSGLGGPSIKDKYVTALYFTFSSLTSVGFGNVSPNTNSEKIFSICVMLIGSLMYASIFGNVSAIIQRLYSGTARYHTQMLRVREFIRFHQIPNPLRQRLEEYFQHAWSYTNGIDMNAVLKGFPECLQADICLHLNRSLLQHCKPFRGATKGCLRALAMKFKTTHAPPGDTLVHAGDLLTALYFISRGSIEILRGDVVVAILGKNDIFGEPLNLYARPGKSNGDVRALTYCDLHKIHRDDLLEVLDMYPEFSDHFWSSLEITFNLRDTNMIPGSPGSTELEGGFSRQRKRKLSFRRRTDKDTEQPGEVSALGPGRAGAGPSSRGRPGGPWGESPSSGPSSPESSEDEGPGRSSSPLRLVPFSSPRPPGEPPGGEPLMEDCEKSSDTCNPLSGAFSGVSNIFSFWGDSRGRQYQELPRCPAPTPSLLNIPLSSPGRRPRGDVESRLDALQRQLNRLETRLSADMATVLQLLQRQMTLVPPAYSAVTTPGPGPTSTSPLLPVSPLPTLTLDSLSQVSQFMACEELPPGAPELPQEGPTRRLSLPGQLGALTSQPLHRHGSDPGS
Chain of Cytochrome P450 1A2 (Homo sapiens) (P05177 whole entry, looked up): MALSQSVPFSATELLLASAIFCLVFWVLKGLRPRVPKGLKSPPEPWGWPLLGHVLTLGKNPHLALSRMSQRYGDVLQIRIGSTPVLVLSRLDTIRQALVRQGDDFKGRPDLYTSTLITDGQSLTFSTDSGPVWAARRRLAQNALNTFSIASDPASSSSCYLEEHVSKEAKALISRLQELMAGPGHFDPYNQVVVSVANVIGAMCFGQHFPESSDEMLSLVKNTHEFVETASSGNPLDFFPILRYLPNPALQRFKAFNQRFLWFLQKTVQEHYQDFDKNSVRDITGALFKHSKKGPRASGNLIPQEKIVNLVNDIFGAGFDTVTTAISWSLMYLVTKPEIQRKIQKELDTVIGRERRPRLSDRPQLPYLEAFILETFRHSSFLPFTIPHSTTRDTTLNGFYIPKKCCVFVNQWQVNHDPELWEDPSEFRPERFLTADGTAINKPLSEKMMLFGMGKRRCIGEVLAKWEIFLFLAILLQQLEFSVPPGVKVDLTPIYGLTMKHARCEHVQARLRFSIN
Chain of Cytochrome P450 3A4 (Homo sapiens) (P08684 whole entry, looked up): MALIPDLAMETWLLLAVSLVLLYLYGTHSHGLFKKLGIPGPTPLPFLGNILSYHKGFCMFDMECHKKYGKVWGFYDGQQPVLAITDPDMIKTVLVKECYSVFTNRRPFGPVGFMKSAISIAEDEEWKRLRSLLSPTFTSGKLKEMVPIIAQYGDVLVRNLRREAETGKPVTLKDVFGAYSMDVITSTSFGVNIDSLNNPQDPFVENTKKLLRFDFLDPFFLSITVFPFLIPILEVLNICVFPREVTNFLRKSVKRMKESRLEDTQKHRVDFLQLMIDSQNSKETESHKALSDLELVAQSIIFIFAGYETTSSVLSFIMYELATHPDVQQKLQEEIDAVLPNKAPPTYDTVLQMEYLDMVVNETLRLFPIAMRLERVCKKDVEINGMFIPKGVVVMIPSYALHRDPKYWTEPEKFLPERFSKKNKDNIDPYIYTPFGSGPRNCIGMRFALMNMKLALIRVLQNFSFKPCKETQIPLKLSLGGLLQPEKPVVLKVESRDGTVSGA
Chain of Nuclear receptor subfamily 1 group I member 2 (Homo sapiens) (O75469 whole entry, looked up): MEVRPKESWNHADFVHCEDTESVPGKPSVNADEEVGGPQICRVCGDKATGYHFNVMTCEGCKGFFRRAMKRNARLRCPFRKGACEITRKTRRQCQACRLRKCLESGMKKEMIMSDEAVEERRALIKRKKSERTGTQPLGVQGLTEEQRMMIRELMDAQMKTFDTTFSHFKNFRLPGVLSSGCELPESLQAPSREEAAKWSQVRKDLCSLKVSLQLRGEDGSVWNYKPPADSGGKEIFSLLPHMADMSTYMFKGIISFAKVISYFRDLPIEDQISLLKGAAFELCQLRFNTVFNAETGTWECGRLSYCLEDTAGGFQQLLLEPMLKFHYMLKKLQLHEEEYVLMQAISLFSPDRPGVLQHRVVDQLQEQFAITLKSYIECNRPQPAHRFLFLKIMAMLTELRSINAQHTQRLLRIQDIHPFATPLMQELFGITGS
Chain of Cytochrome P450 2D6 (Homo sapiens) (P10635 whole entry, looked up): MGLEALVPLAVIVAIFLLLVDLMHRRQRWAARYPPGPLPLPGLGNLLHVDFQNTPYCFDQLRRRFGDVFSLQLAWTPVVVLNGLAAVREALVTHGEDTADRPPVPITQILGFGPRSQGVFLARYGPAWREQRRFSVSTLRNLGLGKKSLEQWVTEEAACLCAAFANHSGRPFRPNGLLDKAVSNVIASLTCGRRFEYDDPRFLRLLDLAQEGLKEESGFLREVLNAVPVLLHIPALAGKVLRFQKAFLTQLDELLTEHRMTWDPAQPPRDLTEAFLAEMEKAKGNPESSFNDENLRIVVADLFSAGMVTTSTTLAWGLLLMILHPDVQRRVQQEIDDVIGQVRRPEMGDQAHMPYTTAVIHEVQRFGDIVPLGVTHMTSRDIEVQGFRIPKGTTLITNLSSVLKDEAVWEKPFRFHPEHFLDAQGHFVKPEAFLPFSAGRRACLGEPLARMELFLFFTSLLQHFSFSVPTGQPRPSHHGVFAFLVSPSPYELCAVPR

For `CC(CN(C)C)CN1c2ccccc2CCc2ccccc21` (stereo not given), the Potency result in experiment [1], in [2], in experiment [7] and in [8] was “inactive” each time. Also, the Potency in experiment [3] was 23.7 µM (active); in experiment [5], 8.91 µM (active); in experiment [6] it was 3.09 µM (active); in experiment [9], 15.1 µM (active). Also, the max activation in [4] was -1.19%.
Consider `NC1(c2ccc(-c3nc4ccn5c(=O)[nH]nc5c4cc3-c3ccccc3)cc2)CCC1`, for which the Potency entry in [1], in [2], in experiment [6], in experiment [10], in [7] and in [8] was “inactive” throughout. Further, the Potency entry in experiment [11] is “inactive”.
`CCCCCCCCCCCCCCNCCO`: the Potency entry in experiment [1], in experiment [12], in [3], in experiment [5], in [13] and in experiment [10] was “inactive” each time. Moreover, the Potency entry in experiment [7] and in experiment [11] was “inactive” throughout. Also, the max activation in experiment [4] is 11.2%. Besides, the Potency was 3.09 µM (active) in experiment [6] and 28.8 µM (active) in experiment [8].
For the molecule `CC(=O)Oc1ccc(C2(c3ccc(OC(C)=O)cc3)Oc3ccccc3NC2=O)cc1`, the Potency result in experiment [1], in experiment [2], in experiment [12], in experiment [8], in experiment [9] and in experiment [11] was “inactive” throughout. Besides, the Potency in experiment [10] was 6.92 µM (active); in [7], 2.45 µM (active).
Turning to `C1CC(COCC2CO2)CCC1COCC1CO1` (stereo not given), the Potency result in experiment [1], in experiment [2], in [12], in experiment [6], in [9] and in experiment [11] was “inactive” throughout.
With `Cc1cn[nH]c1`, the Potency result in [1], in [2], in [12] and in [9] was “inactive” each time.
In the case of `COc1cc(C=C2CCC/C(=C\c3ccc(O)c(OC)c3)C2=O)ccc1O`, the Potency in [14] is 29.8 µM (active); in [12] it was 29.8 µM (active); in [10], 24.5 µM (active); in experiment [7] it was 15.5 µM (active). The Potency result in experiment [2], in experiment [3], in [5], in experiment [6], in experiment [8] and in experiment [9] was “inactive” each time. Also, in experiment [4], the max activation is -7.88%.
Regarding `C[n+]1c2cc(N)ccc2cc2ccc(N)cc21` (tested in a mixture with another compound), the Potency was 9.44 µM (active) in experiment [1], 15.5 µM (active) in [6], 38.9 µM (active) in experiment [10] and 2.19 µM (active) in experiment [8]. The Potency result in experiment [2], in experiment [7] and in [9] was “inactive” in each case. Moreover, in [4], the max activation was -10.5%.
As to `Oc1ccc(-c2ccc(O)cc2)cc1`, the Potency result in [2], in experiment [10], in [7] and in [9] was “inactive” each time. The Potency in experiment [3] is 48.9 µM (active); in [8], 28.4 µM (active).
Regarding `CCCCNc1c(C(=O)OCC)c(C)nc2c1cnn2CC`, the Potency entry in experiment [2], in experiment [12], in [6] and in experiment [9] was “inactive” each time. For the same molecule, the values for the Potency in [3], in experiment [7] and in experiment [8] were 29.8 µM (active), 27.5 µM (active) and 2.75 µM (active), respectively.
Regarding `C/C=C/C=N/NC(=O)c1ccncc1`, the Potency result in [14], in experiment [12], in [5], in [13], in experiment [8] and in experiment [9] was “inactive” each time. For the same molecule, in experiment [4], the max activation is -3.54%.
For `Cc1c(C(=O)O)cccc1[N+](=O)[O-]`, the Potency result in experiment [2], in [12], in experiment [3], in experiment [6], in experiment [10] and in [7] was “inactive” each time. Moreover, the Potency result in [8], in experiment [9] and in experiment [11] was “inactive” throughout.
In the case of `Cc1oc(-c2ccccc2)nc1CCOc1ccc(C[C@H](Nc2ccccc2C(=O)c2ccccc2)C(=O)O)cc1`, the Potency is 30.6 µM (active) in [14], 43.3 µM (active) in [12] and 20 µM (active) in [7]. Moreover, the Potency result in experiment [6], in experiment [8] and in experiment [9] was “inactive” throughout.
Consider `Cc1ccc(CCn2c3c(c4cc(Cl)ccc42)CN(C)CC3)cn1`, for which the Potency in experiment [3] is 33.5 µM (active); in experiment [6], 7.76 µM (active); in experiment [10], 17.4 µM (active); in experiment [9], 12 µM (active). Further, in experiment [7], the Potency entry was “inactive”.
Turning to `CCOC(=O)C1=C(C)NC(C)=C(C(=O)OCC)C1c1ccccc1/C=C/C(=O)OC(C)(C)C`, the Potency was 33.5 µM (active) in [14]; 1.33 µM (active) in [3]; 3.55 µM (active) in experiment [4]; 4.9 µM (active) in [10]; 1.1 µM (active) in experiment [7]. For the same molecule, the Potency entry in experiment [5] was “inactive”.
